Sm TGR block: inhibitors of Schistosoma mansoni thioredoxin glutathione reductase. Q962Y6. actives 3% (n = 360,000). purified TGR, DTNB reduction, TNB absorbance 405 nm. Potency, µM (top dose mostly 114 µM), for the others: at the highest dose activity change, negative = inhibition, most hits filed as inhibitors; also: % is scaled to controls: 0 for no effect and ±100 for the full control effect; nearly all actives have a fitted effect of over 60% in size
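First, TGR (20 nM dispensed) and NADPH were mixed with compound. Second, a 15 min room-temperature incubation followed. Third, further NADPH and then DTNB were added to start the reaction. Finally, TNB absorbance was monitored kinetically.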
SARS PLP yeast: SARS-CoV PLP inhibition in yeast. S. cerevisiae expressing SARS-CoV PLpro, growth rescue. Potency, µM (doses to about 32.9 µM), inactives show top-dose activity, positive = growth rescue, most hits filed as activators. actives 0.19% (n = 330,000); calls by dose curve; also: 0% is about no effect; nearly all actives have a fitted effect of over 55% in size
Pf growth 96h: inhibits malaria parasite growth, 96 h; AID 504834; P. falciparum luciferase reporter growth, 96 h; Potency, µM (highest dose often 28.7 µM), without a hit: at the top dose activity change, negative = inhibition, hits mostly inhibitors; actives 6.9% (n = 320,000); also: % is scaled to controls: 0 for no effect and ±100 for the full control effect
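Infected RBCs, 2% Hct / 0.05% parasitemia final; luciferase-reporter P. falciparum; cpd 96 h, 37 C, 5% CO2; luciferase detection reagent; luminescence.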
Pf growth 48h: inhibits P. falciparum growth in the first generation, 48 h; P. falciparum luciferase growth in erythrocytes, 48 h; Potency, µM (series often up to 28.7 µM), for the others: at the highest dose activity change, negative = inhibition, actives largely listed as inhibitors; actives 5.9% (n = 310,000); AID 504832; also: % is scaled to controls: 0 for no effect and ±100 for the full control effect
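Cell-based growth assay: transgenic P. falciparum expressing firefly luciferase, cultured in red cells within RPMI 1640 containing 0.5% w/v Albumax, 24 mM bicarbonate and gentamycin. A drop in luciferase activity indicates inhibition.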
Active calls of the source: *; ? = inconclusive; . = no result given. An excerpt weighted towards active compounds, which were near 12% of everything screened. Unless noted, calls follow the shape of the dose curve; as a rule, active = well fitted curve in the direction sought with a large enough effect; inconclusive = small, poorly fitted or top-dose-only effect, or another doubt; inactive = no such curve, though single readings can be large; an effect the other way counts as inactive or inconclusive. Potency is read from the fitted curve at half-maximal effect.

SMILES | Sm TGR block | SARS PLP yeast | Pf growth 96h | Pf growth 48h
O=Cc1ccc(O)c2ncccc12 | -18.2% | -6.8% | ? | 6.57µM*
COC(=O)C1=C(C)N(Cc2ccc(C)cc2)C(=O)/C1=C\c1cc(OC)c(OC)c(OC)c1 | -23.2% | -4.1% | 33.6% | 10.4µM*
O=C(Nc1cccc(S(=O)(=O)N2CCOCC2)c1)[C@@H]1CCCN1S(=O)(=O)c1ccc(Cl)cc1 | 5.1% | 3.4% | 1.85µM* | ?
CCCCN(CC)CCCNC(=O)C1CCCN(c2ncnc3c2nc2n3CCCCC2)C1 (centres undefined) | 3.3% | . | . | .
CCC(=O)Nc1ccc(S(=O)(=O)N2CCOCC2)cc1 | 0.5% | 1.3% | 20.8% | .
CCOC(=O)N1CCN(C(=O)c2ccc3c(=O)n(Cc4ccc(Cl)cc4)c(=S)[nH]c3c2)CC1 | 9.4% | 3.5% | 56.8% | 0.6%
COc1ccc(OCCCC(=O)Nc2cc(S(=O)(=O)N3CCCCC3)ccc2OC)cc1 | -6.6% | 4.2% | 9.28µM* | 11.7µM*
Cc1[nH]n(C)c(=O)c1C(=O)c1c(-c2ccccc2Cl)noc1C | 44.7µM* | -0.8% | ? | 9.0%
N#Cc1c(N(CCO)CCO)nc(N)c2c(N)nc3c(c12)CC(=O)N3CC1CCCO1 (centres undefined) | -9.8% | -2.8% | 30.6% | 2.3%
C/C(=N/NC(=O)c1ccc(C)s1)c1ccncc1 | -4.3% | 11.5% | ? | 35.8%
Cc1cc2cc(C#N)c(NCCNC(=S)NCCCN3CCOCC3)nc2cc1C | -27.6% | 4.1% | 222.9% | 13.1µM*
CC1C/C(=N\NC(=S)NC(C)C)CC(C)(C)C1 (centres undefined) | -26.7% | 29.1% | 2.94µM* | .
O=C(c1ccc(CS(=O)(=O)c2ccc(Br)cc2)o1)N1CCCCCC1 | 35.5µM* | 1.8% | -10.4% | .
S=c1[nH]nc(-c2cc(-c3ccccc3)n[nH]2)n1/N=C/C=C/c1ccco1 | 11.2µM* | -1.1% | 38.2% | 24.7%
CC(C)NCC(O)COC1CCC(C(C)(C)C)CC1 (centres undefined) | -0.3% | -11.3% | ? | ?
O=C(NC1(C(F)(F)F)NC(=O)N(Cc2ccco2)C1=O)c1cccs1 (centres undefined) | 35.5µM* | 3.9% | -17.1% | -1.4%
Cc1nc2ncnn2c(C)c1CCC(=O)NCc1ccccc1Cl | 1.5% | . | . | .
COC(=O)c1ccc(COC(=O)C(NC(=O)Cc2ccccc2)C(C)C)cc1 (centres undefined) | 6.4% | -2.1% | ? | -15.7%
Cc1cc(C)n2nc(-c3ccsc3-n3c(C)ccc3C)cc2n1 | 3.55µM* | -0.7% | ? | 13.1µM*
CCCN(C(=O)CSc1cc(-c2ccccc2)c2ccc(OC)cc2n1)C1CCS(=O)(=O)C1 (centres undefined) | 2.8% | 6.2% | 9.28µM* | ?
COc1cccc(C(=O)c2cn(CC(=O)NCc3ccco3)c3nc(C)ccc3c2=O)c1 | -4.9% | 1.9% | 4.15µM* | -17.6%
O=C(CCC1N=C2c3ccccc3N=C(SCc3ccc(F)cc3)N2C1=O)N1CCN(c2ccccc2)CC1 (centres undefined) | 6.5% | . | . | .
COc1ccc(CN2CCC(C(=O)Nc3ccc(Oc4cccnc4)cc3)CC2)cc1 | 2.6% | 4.2% | -9.9% | 11.7µM*
CCC(C)NC(=O)C1CC(c2cccc(OC)c2)=NO1 (centres undefined) | -4.4% | -1.3% | 10.4µM* | 9.3%
COCC(C)n1c(SCC(=O)c2cc(C)n(C)c2C)nc2ccccc2c1=O (centres undefined) | 3.8% | -0.2% | ? | 13.1µM*
SMILES | Sm TGR block | SARS PLP yeast | Pf growth 96h | Pf growth 48h
CC1CCC2C(=O)N(c3cccc(C(=O)Nc4ccc(F)cc4)c3)C(=O)C2C1 (centres undefined) | -18.3% | -1.6% | 15.9% | -24.1%
COC(=O)C1=CNC=C(C(=O)OC)C1c1ccccc1Cl | -4.7% | 0.0% | 10.4% | -24.6%
O=C1CCCC2=C1C1c3ccccc3C(=O)N1c1ccc(C(=O)c3ccccc3)cc1N2 (centres undefined) | 1.1% | 26.9% | 89.4% | 2.33µM*
C/C(N)=C(/C#N)C(=O)CSc1nc2ccccc2c(=O)n1CCCOC(C)C | 4.9% | 21.4% | ? | ?
Cc1c(OCC(=O)N2CCC(C(=O)NCCCC(=O)O)CC2)ccc2c1oc(=O)c1ccccc12 | 7.4% | 4.6% | 4.5% | -8.4%
COc1cccc(-c2nn(-c3ccc(C)cc3)cc2C(=O)N(C)CC(=O)Nc2cccc(F)c2)c1 | -2.4% | -10.4% | 14.7µM* | 5.22µM*
COC(=O)c1c(C(=O)OC)c(-c2ccc(Cl)cc2)n2c1CS(=O)(=O)C2 | -10.5% | -3.1% | ? | 1.47µM*
Cc1cc(N2C(=O)C(O)=C(C(=O)c3ccc(C)o3)C2c2ccc([N+](=O)[O-])cc2)no1 (centres undefined) | -29.7% | 3.7% | ? | -17.2%
COc1cccc(CNC(=O)Cn2c(=O)nc(-c3ccccc3F)c3cc(Cl)ccc32)c1 | -4.3% | . | . | .
COc1cc2c(C#N)c(N3CCc4ccccc4C3)nc(N)c2c(N)n1 | -14.0% | -6.4% | ? | 8.28µM*
COc1ccc(C(=O)NCCc2csc(-c3ccc(Cl)cc3)n2)c(OC)c1 | -3.3% | . | . | .
COc1cc(NC(=O)c2ccno2)cc(C(=O)Nc2cccc(C(F)(F)F)c2)c1 | 14.5% | -4.9% | ? | ?
COc1ccc(NC(=O)c2cc([N+](=O)[O-])ccc2O)cc1 | 0.0% | -5.9% | ? | -37.7%
COc1ccc(NS(=O)(=O)c2csc(C(=O)N3CCCC3)c2)c(OC)c1 | -10.2% | 10.4% | 23.0% | ?
COc1cc(NC(=O)N2CCNC2=O)cc(C(=O)Nc2cccc(C(F)(F)F)c2)c1 | 9.0% | 1.9% | 27.2% | ?
COC(=O)c1ccc(C(=O)OC)c(NC(=O)CN(C)Cc2ccc(Cl)c(Cl)c2)c1 | -6.6% | -18.8% | ? | 10.4µM*
CCCCCCCCCC[n+]1cccc2c3ccccc3ccc21 | -8.6% | -30.5% | ? | 2.08µM*
CC(C)(C)C(=O)Cn1c(=N)n(Cc2ccccc2)c2ccccc21 | 0.5% | -51.0% | ? | 13.1µM*
C=CCn1c(O)c(N=NC(=S)Nc2ccc(OC)cc2)c2ccccc21 | -6.7% | 8.3% | 0.0% | 10.4µM*
CCNC(=O)/C(C#N)=C/c1c(N(Cc2ccccc2)Cc2ccccc2)nc2ccccn2c1=O | -8.9% | ? | 13.1µM* | 3.7µM*

High-throughput results from PubChem.
